Several values for one entry are separate records, joined by “and”; a condition that tells them apart may be missing. Equal entries are not always repeated. The campaign covered roughly 360,000 compounds. About 17,000 (4.7%) were called active. Another 5% or so got no clear call; they are omitted. Rule as the data show it: active = activity change below about -50%; inconclusive = mostly about -30% to -49%; inactive = weaker than that. For the sample, actives were picked, then their nearest neighbours and some compounds at random.
% is scaled to controls: 0 for no effect and ±100 for the full control effect.

A short description of this assay: qHTS for Inhibitors of Inflammasome Signaling: IL-1-beta AlphaLISA Primary Screen. Particulars: THP-1 LPS/ATP IL-1B secretion, 16 h; at 57.5 µM, active compounds read low. The essentials:
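THP-1 cells pretreated 1 hr with compounds (up to 57.5 uM final), then stimulated with LPS (250 ng/mL final) plus ATP (1.25 mM final); secreted IL-1B measured by AlphaLISA after 16 hr, decreased signal indicating inhibition.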
(In general: qHTS replaces the single test concentration by a dilution series.)
Consider `CC1(C(=O)Nc2ccc3c(c2)OCCO3)CSCC(=O)N1CCOc1ccccc1` (stereo not drawn), for which the activity change was -3.47% (inactive).
Turning to `Cc1nnc(NC(=O)c2ccc3nccnc3c2)s1`, the activity change was -17.3% (inactive).
Under `CN(C)c1ccc(/C=N/NC(=O)c2ccc(Cn3cc(Br)cn3)o2)cc1` stands -53% (active).
In the case of `COCCNC(=O)CSc1nc(N)c(NC(=O)c2ccco2)c(=O)[nH]1`, the activity change is 0.73% (inactive).
Under `CCc1c(-c2ccc(F)cc2)ncn1Cc1cccc(-c2ccccc2)c1` stands 4.55% (inactive).
Under `C[C@@H]1CN([C@H](C)CO)S(=O)(=O)c2ccc(C#CC3CCCCC3)cc2O[C@H]1CN(C)C(=O)Cc1ccncc1` stands -1.14% (inactive); under `COc1ccccc1NC1=NC(c2ccc(Cl)cc2)N=C(N)N1` (stereo not drawn), -13.3% (inactive); under `CCCCCC1CCC(c2nnc(SCC(C)=O)o2)CC1` (stereo not drawn), 0.218% (inactive).
Under `C[C@H]1CN([C@@H](C)CO)C(=O)CCCn2cc(nn2)CO[C@@H]1CN(C)C(=O)Nc1ccccc1` stands -2.98% (inactive); under `CCSc1nsc(NC(=O)Nc2cccc(C(C)=O)c2)n1`, -101% (active).
For the compound `CC(C)c1cc(C(=O)N(C)C2CCCN(Cc3ccccc3F)C2)n(C)n1` (stereo not drawn), the activity change was 41.9% (inactive).
In the case of `C1=C(CCNc2ncnc3c2cnn3-c2ccccc2)CCCC1` it was -3.14% (inactive); in that of `Cc1ccccc1CN1C(=O)CSCC1(C)C(=O)Nc1c(C)cccc1C` (stereo not drawn), -3.26% (inactive).
Under `Cc1cc(C)c2c(NC(=O)C3CC3)nn(C)c2n1` stands -2.02% (inactive); under `CCCC/C=C/c1cccc2nncn12`, 0% (inactive).
In the case of `COc1ccc(OC)c(C(O)c2ncc(-c3cccc(C(F)(F)F)c3)[nH]2)c1` (stereo not drawn), the activity change is 0% (inactive).
In the case of `COC(=O)[C@]12CCCCC=C1N(Cc1ccco1)C(=O)[C@H](CC(=O)NCC1CCCCC1)C2` it was -8.27% (inactive); in that of `COc1ccc(NC(=O)C2(C)Cc3c(-c4cccc(NC(C)=O)c4)ccnc3O2)cc1` (stereo not drawn), 48.5% (inactive); in that of `C=CCc1ccccc1OCC(O)CN1CCN(CCO)CC1` (stereo not drawn), 9.73% (inactive).
In the case of `O=C(COC(=O)c1ccc([N+](=O)[O-])cc1Cl)NC(=O)c1ccccc1` it was 0.699% (inactive); in that of `O=C(C[C@H]1CC[C@H]2[C@@H](COC[C@H](O)CN2C(=O)c2ccccn2)O1)N1CCN(c2ccccc2)CC1`, 18.8% (inactive).
In the case of `COCC(C)NC(=O)CSc1nc2nn(-c3ccccc3)c(=O)c-2c2n1CCCCC2` (stereo not drawn) it was -2.5% (inactive).
As to `C[C@@H]1CN([C@@H](C)CO)S(=O)(=O)c2ccc(-c3ccc(C(=O)N(C)C)cc3)cc2O[C@@H]1CN(C)Cc1ccccc1C(=O)O`, the activity change was 23.1% (inactive).
Under `Cc1ccc(NC(=O)C(c2ccccc2)N2CCN(C(=O)c3ccco3)CC2)cc1` (stereo not drawn) stands 16.1% (inactive); under `CC(C)n1c(NCc2c[nH]c3ccccc23)nc2ccccc21`, -81.7% (active); under `CC(=O)c1ccc(OCC(=O)N(C)C2CCS(=O)(=O)C2)cc1` (stereo not drawn), -0.496% (inactive).
Under `O=C(NNC(=O)c1ccc2ccccc2c1)c1ccc(Cl)cc1` stands -7.64% (inactive); under `CC(=O)NC(Cc1c[nH]c2ccccc12)C(=O)O` (stereo not drawn), 35% (inactive).
In the case of `N#CCCN(C(=O)Nc1ccc(Cl)c(Cl)c1)C1CCCCC1` it was -24.2% (inactive); in that of `OC[C@@H]1CN(Cc2ccc3c(c2)OCO3)C[C@H](n2cnc3c(NCc4ccco4)ncnc32)O1`, 0.259% (inactive); in that of `COc1cccc2cc(C(=O)NCc3ccc(C)cc3)c(=N)oc12`, -59.4% (active).
Take `COc1ccc(C(=O)CC(=O)c2ccc(C)cc2)c(O)c1`: the activity change is -20.9% (inactive).
In the case of `CN(c1ccccc1)c1nc(N)c([N+](=O)[O-])c(NCc2ccco2)n1` it was -23.7% (inactive); in that of `C[C@H]1Cn2cnc(C(=O)N[C@@H](Cc3c[nH]c4ccccc34)C(=O)OC(C)(C)C)c2C(=O)N1`, 33.4% (inactive); in that of `C[C@@H]1CN([C@@H](C)CO)C(=O)c2cc(Br)cnc2O[C@H]1CN(C)Cc1ccc(-c2ccccc2)cc1`, -13.1% (inactive).
Under `C[C@]12C=CC(=O)C=C1CC[C@@H]1[C@@H]2C(=O)C[C@@]2(C)[C@H]1CC[C@]2(O)C(=O)CO` stands -14.3% (inactive) and -7.83% (inactive); under `CCCCOCCCNC(=O)C[C@@H]1C[C@@]2(C(=O)OC)CCCCC=C2N(CCC2=CCCCC2)C1=O`, -57.4% (active).
In the case of `CNC(=S)NNC(=O)c1oc2nc(-c3ccccc3)cc(-c3ccco3)c2c1N` it was -18% (inactive); in that of `COc1ccc(C(=O)NC(=S)N2CCCCC2c2cccnc2)cc1OC` (stereo not drawn), -16.3% (inactive); in that of `CC(=O)c1cc(CN2CCC(C(=O)Nc3cccc(-c4cscn4)c3)CC2)cs1`, “inactive”.
Take `COc1ccc(/C=C(\C#N)c2c[nH]c3ccccc23)cc1`: the activity change is -102% (active).
In the case of `COc1ccc(C(CNC(=O)COc2ccccc2OC)N2CCCCC2)cc1` (stereo not drawn) it was -6.28% (inactive); in that of `CCc1ccc(OC2(C)CCN(CCOc3ccc(C)cc3)C2)cc1` (stereo not drawn), -10% (inactive); in that of `COc1cccc(C(=O)OCC(=O)c2[nH]c(C)c(C(C)=O)c2C)c1`, 12.1% (inactive).
In the case of `CCOc1ccc(NC(=O)CN(C)C(=O)CSc2ccccc2)cc1OCC` it was 5.24% (inactive).
Under `CC1CC(NC(=S)N(C)C)CC(C)(C)C1` (stereo not drawn) stands 31.1% (inactive); under `COC(=O)c1ccc2nc(-c3ccc(OC)c(OC)c3)c(Cc3ccccc3)n2c1`, -9.54% (inactive).
Turning to `O=C(C[C@H]1C[C@H]2c3cc(NS(=O)(=O)c4ccc(F)cc4)ccc3O[C@H]2[C@H](CO)O1)NCc1cc(F)ccc1F`, the activity change was 9.17% (inactive).
`COCCCNCC(=O)Nc1sc(C)c(C)c1C(=O)OC`: the activity change is 0.516% (inactive).
In the case of `C[C@@H]1CN([C@@H](C)CO)C(=O)c2cc(Br)cnc2O[C@@H]1CN(C)C(=O)C1CCCCC1` it was -1.93% (inactive).
In the case of `COc1ccc(C(=O)NCC[N+](C)(C)C)cc1` it was 22.2% (inactive).
In the case of `COc1ccc(Oc2c(Cl)cnn(-c3ccccc3)c2=O)cc1` it was -118% (active); in that of `CCOC(=O)C1=CC[C@@H](c2ccccc2)N(S(=O)(=O)c2ccc(C)cc2)[C@H]1c1cccc(OC)c1`, 2.13% (inactive).
Turning to `COc1ccc(S(=O)(=O)N(C)C[C@@H]2Oc3ccc(NS(=O)(=O)c4cn(C)cn4)cc3C(=O)N([C@@H](C)CO)C[C@@H]2C)cc1`, the activity change is -3.54% (inactive).
In the case of `O=C1OC(Oc2ccc(Br)cc2)(c2ccccc2)c2ccccc21` (stereo not drawn) it was -13.8% (inactive); in that of `COc1ccc(CNC(=O)C2(CC3CC(c4ccccc4)=NO3)CCN(C(=O)c3cccc(O)c3)CC2)cc1` (stereo not drawn), -61.2% (active); in that of `COc1ccc(C(=O)C2CCCN(Cc3ccc4nonc4c3)C2)c(C)c1` (stereo not drawn), -3.49% (inactive).
In the case of `COc1ccc(CNc2ncnc3ccccc23)cc1` it was -5.53% (inactive); in that of `C[C@H]1COc2cc(N3CCSCC3)ccc2S(=O)(=O)N1`, 26.2% (inactive); in that of `CCOc1cccc(/C=C/c2ccc3ccccc3n2)c1OC(C)=O`, -92% (active).
For `Clc1cccc(N=C2NN=C(c3ccc4c(c3)OCCO4)CS2)c1`, the activity change is -71.7% (active).
In the case of `CCOC(=O)c1[nH]ncc1CN1CCCC(C(=O)c2ccc(OC)cc2C)C1` (stereo not drawn) it was 0% (inactive); in that of `COc1ccc(-c2nn(-c3ccccc3)cc2C(=O)Nc2nccs2)cc1OC`, -52.5% (active); in that of `O=C(CSc1ncn[nH]1)Nc1nc2c(F)c(F)c(F)cc2s1`, -7.33% (inactive).
In the case of `Cn1nc(N)c2ncc(C(Cl)(Cl)Cl)nc21` it was -5.29% (inactive); in that of `O=C(CSc1cccc[n+]1[O-])c1ccc(Cl)cc1`, -5.03% (inactive); in that of `C[C@H]1NS(=O)(=O)c2cc(Cl)ccc2O[C@@H]1c1ccccc1`, 51.9% (inactive).
In the case of `Cc1nn(-c2ccccc2)c(C)c1NC(=O)CCl` it was -95% (active); in that of `CN(C)S(=O)(=O)c1cccc(NC(=O)Cc2ccsc2)c1`, 19.3% (inactive).
On to `CC(C)(C)Cc1c(C2CCCCC2)nc2ccc(Br)cn12`, for which the activity change was 28.2% (inactive).
Under `CCN(CC)CCCNC(=O)Cn1cnc2sc(C)c(S(=O)(=O)N3CCN(c4ncccn4)CC3)c2c1=O` stands 18.1% (inactive).
Under `CC(=O)Nc1ccc(NC(=O)COc2ccc(-c3ccccc3)cc2)cc1` stands -15.4% (inactive); under `COc1cccc2c1C(=O)c1c(O)c3c(c(O)c1C2=O)CC(O)(C(C)=NNC(=O)c1ccc(Cl)c(Cl)c1)CC3OC1CC(N)C(O)C(C)O1` (stereo not drawn), -101% (active).
In the case of `CC(C(=O)Nc1ccc(O)c(C(=O)O)c1)N1C(=O)/C(=C/c2cccs2)SC1=S` (stereo not drawn) it was 3.56% (inactive).
With `CCN(CC)C(=O)N1CCN(C(=O)c2ccc(C)cn2)CC1`, the activity change is 13.6% (inactive).
Consider `Cc1ccc(NC(=O)c2cc([N+](=O)[O-])ccc2Cl)c(O)c1`, for which the activity change is -76% (active).
In the case of `COc1cccc(OCC(=O)NCCS(=O)(=O)N2CCN(c3ccccc3)CC2)c1` it was 21% (inactive); in that of `COc1cc(-c2nnc(NC(=O)CS(=O)(=O)c3ccc(Cl)cc3)o2)cc(OC)c1OC`, -11% (inactive).
In the case of `CSc1cccc(NC(=O)CSc2ccccc2)c1` it was -2.08% (inactive).
Under `CC(OC(=O)C1CC(=O)N(Cc2ccccc2)C1)C(=O)Nc1ccccc1[N+](=O)[O-]` (stereo not drawn) stands 16.6% (inactive); under `O=C(CSc1ccccc1F)NC1CCS(=O)(=O)C1` (stereo not drawn), -10.4% (inactive); under `CCCCN(C=O)c1c(CC)nc2c(OCCC3CCCCC3)cccn12`, -56.6% (active).
For the compound `Cc1cc(Cl)ccc1OCc1nc(-c2ccncc2)no1`, the activity change was -55.8% (active).
Regarding `CCCC(=O)Nc1nc2ccc(NC(=O)c3c(F)c(F)c(OC)c(F)c3F)cc2s1`, the activity change is 11.7% (inactive).
Under `COc1cccc2cc(-c3cc(=O)oc4cc(C)c(O)cc34)oc12` stands 0.212% (inactive).
In the case of `Cc1cc(C)cc(NC(=O)C(c2ccccc2)N2CCN(CC(=O)N3CCCC3)CC2)c1` (stereo not drawn) it was 15.8% (inactive); in that of `COc1ccc(CCNC2=C(Cl)C(=O)N(Cc3ccccc3)C2=O)cc1OC`, -67.7% (active); in that of `COc1ccc(C(C)(NC(C)=O)c2nc(-c3ccc(S(C)(=O)=O)cc3)cs2)cc1` (stereo not drawn), -7.6% (inactive).
